This passage reports inhibition results from PubChem BioAssay AID2315 (National Center for Advancing Translational Sciences (NCATS), 2010).

The whole screen tested about 290,000 compounds, of which about 27,000 (9.3%) were called active. This excerpt belongs to a sample that is enriched for actives. Unmarked numbers belong to inactive results. Rule as the data show it: active = inhibition mostly above about 28% (no sharp cut-off); inactive = mostly below about 43%.

The experiment can be described thus: A qHTS for Small Molecule Inhibitors of Shiga Toxin. Also: 0% is about no effect. The settings on record: Vero cells, Shiga toxin protein synthesis inhibition reporter; at 38.7 µM, active compounds read high.
For `Cc1ccc(Cn2ccc(NC(=O)C3C4CCC(C4)C3C(=O)O)n2)cc1` (stereo unspecified), the inhibition was -3.4%.
As to `O=C(Cc1ccccc1)N1CCN(S(=O)(=O)c2ccc([N+](=O)[O-])cc2)CC1`, the inhibition is -23.6%.
For the compound `COc1ccc2nc(Nc3nc4cc5c(cc4s3)OCCO5)sc2c1`, the inhibition was 46.4% (active).
For `CCOc1ccc(NC(=O)C(C)N2C(=O)c3ccccc3C2=O)cc1` (stereo unspecified) the value was -15.9%; for `O=C(Cc1csc(Nc2nc(=S)[nH]c3ccccc23)n1)NCCCN1CCN(c2cccc(Cl)c2)CC1`, 15.7%; for `CCc1nn(CC(=O)N2CCN(CC)CC2)c(=O)c2cccn12`, -0.821%.
Turning to `O=C(Nc1c2c(nn1-c1cccc(Cl)c1)CS(=O)(=O)C2)c1cccs1`, the inhibition was 2.33%.
The value for `CC(C)(C)NC(=O)C(c1ccc(Cl)cc1)N(CCO)C(=O)c1snc(C(N)=O)c1N` (stereo unspecified) was -5.05%; that for `CCCc1cc(=O)oc2c(C)c(OCC(=O)N3CCC(C(=O)O)CC3)ccc12` was -4.56%.
With `N#Cc1ccc(CSc2nnc3ccccn23)cc1`, the inhibition was -7.41%.
In the case of `CCOc1ccc(N(CC(=O)NCCc2ccc(F)cc2)S(=O)(=O)c2ccccc2)cc1`, the inhibition is 10.2%.
For `CCc1ccc(Oc2coc3cc(O)ccc3c2=O)cc1` the value was 57.1% (active); for `CS(=O)(=O)N1CCc2cc(C(=O)Nc3ccccc3)ccc21`, 3.54%; for `COc1cccc(CNC(=O)C2CCCN(S(=O)(=O)N3CC(C)CC(C)C3)C2)c1` (stereo unspecified), -1.73%.
For `O=C(CSc1nc2ccccc2o1)N1c2ccccc2Sc2ccc(Cl)cc21` the value was -8.96%; for `CC(OC(=O)c1ccc2ccccc2n1)C(=O)c1ccccc1` (stereo unspecified), 86.7% (active); for `CN1CN(C)c2ccc([N+](=O)[O-])c3cccc1c23`, 4.19%.
For the compound `Cc1ccc(C)c(OCCC(=O)OCC(=O)N2CCN(c3ccccc3)CC2)c1`, the inhibition is -5.02%.
The value for `CC(=O)Nc1ccc(NC(=O)CSc2ncnc3c2cnn3Cc2ccccc2)cc1` was 3.21%; that for `COc1ccc(-c2nn(CCC#N)cc2C(=O)Nc2ccc(C(C)=O)cc2)cc1` was 25.5%; that for `Cc1cccc(C(=O)Nc2ccc(Oc3cnccn3)cc2)c1` was 57.2% (active).
For `COc1ccccc1NC(=O)C1=C(C)NC(=O)NC1c1ccc(C)s1` (stereo unspecified) the value was 1.28%; for `COc1ccc(-c2nnc(SCc3cccnc3)o2)cc1`, 48.5% (active); for `Cc1nc(Cl)cc(N/N=C/c2ccccc2)n1`, 47.5%.
As to `O=C(Nc1ccc(S(=O)(=O)N2CCCC2)cc1Cl)C1=COCCO1`, the inhibition was -24.5%.
The value for `O=C(Nc1nnc(S(=O)(=O)N2CCOCC2)s1)c1cccc(Br)c1` was 31.4% (active); that for `Cc1c(Cl)cccc1NC(=O)NCCCN1CCCC1=O` was 29.4%.
With `Cc1c(Br)c([N+](=O)[O-])nn1CC(=O)Nc1sc2c(c1C(=O)OC(C)C)CCC(C)C2` (stereo unspecified), the inhibition is -7.24%.
The value for `CN(NS(=O)(=O)c1cccs1)c1ncc(C(F)(F)F)cc1Cl` was -2.15%.
In the case of `CCOC(=O)c1cc2ccccc2n1CC(=O)c1ccccc1`, the inhibition is 3.23%.
For `O=C1CCN(CCCc2ccccc2)CCN1CCO` the value was -7.2%; for `C=CCNC(=O)c1ccc2c3n(nc2c1)-c1ccc(C)cc1CO3`, 83.8% (active).
For `C=CCNC(=O)c1cc(-c2ccccc2O)on1` the value was 98.8% (active); for `CN1CCN(Cc2nc3cc(NC(=O)COc4ccc([N+](=O)[O-])cc4)ccc3n2C)CC1`, -2.13%.
Take `Cc1ccccc1CCNC(=O)C1CCC(=O)N(Cc2ccc(Cl)cc2)C1` (stereo unspecified): the inhibition was 13.3%.
`Cc1ccc(-c2nc(CS(=O)(=O)CC(=O)NCc3ccc4c(c3)OCO4)c(C)o2)cc1`: the inhibition was -3.19%.
The value for `COc1cccc2sc(Nc3nc(C)c(C(C)=O)s3)nc12` was 29.8%; that for `COc1c(O)c2c(=O)cc(OC)c3c4c(OC)cc(=O)c5c(O)c(OC)c6c(c(c1C[C@@](C)(O)[C@H]6C(C)=O)c23)c54` was 10.8%; that for `O=C(CSc1nnc(CNC(=O)c2ccc(F)cc2)o1)Nc1ccc2c(c1)OCO2` was -2.6%.
In the case of `COc1cccc(C(=O)NNS(=O)(=O)c2ccc(F)cc2)c1`, the inhibition is 0.43%.
For `CC(C)C[C@H](NC(=O)N1CCn2c1nc1ccccc12)C(=O)NC1CC1` the value was 23.3%; for `CCc1ccccc1NC(=O)c1cc(-c2ccc3c(c2)OCO3)on1`, 25.8%.
Consider `Cc1ccc(S(=O)(=O)N(CC(O)CN2C(=O)NC(C)(C)C2=O)c2cccc([N+](=O)[O-])c2)cc1` (stereo unspecified), for which the inhibition is -12.9%.
`O=C(NCC1CCCO1)c1cc2c([nH]c3ccccc32)c(-c2ccc(F)cc2)n1` (stereo unspecified): the inhibition is -7.75%.
The value for `CC(=O)NC(=S)Nc1ccc(NC(=O)c2cccnc2)cc1` was 24.9%.
The value for `CN(CCc1ccccn1)C1CCCN(S(=O)(=O)c2ccccc2Cl)C1` (stereo unspecified) was -6.64%.
The value for `CCCn1c(C(C)Nc2nc(-c3ccc(C)cc3)cs2)nc2cc(Cl)c(N3CCCCC3)cc21` (stereo unspecified) was -1.11%; that for `O=C(CC(c1ccccc1)c1ccccc1)NCC(O)c1ccc([N+](=O)[O-])cc1` (stereo unspecified) was -4.27%.
For `CC1=CCC2C(=O)N(c3cccc(C(=O)NC(C)c4ccccc4)c3)C(=O)C2C1` (stereo unspecified), the inhibition was -6.84%.
As to `CCCCc1nc2cc(C(=O)N3CCCCC3CCO)ccc2o1` (stereo unspecified), the inhibition is 105% (active).
For `CC(C)/C=N/NC(=O)c1cc(Br)ccc1O` the value was 30.6%; for `COc1cccc(-c2cc(C(=O)N3CCN(c4ccccc4OC)CC3)no2)c1`, -4.9%; for `COc1ccc(-c2nnc3ccc(SCc4ccccc4)nn23)cc1`, 9.35%.
As to `Cc1ccc(CNC(=O)C2CCCN2S(=O)(=O)c2ccc3c(c2)C(C)(C)C(=O)N3C)cc1` (stereo unspecified), the inhibition is -2.07%.
The value for `CCOc1ccc(CCNC(=O)CCc2nnc3ccc(N4CCCC4)nn23)cc1OCC` was -2.23%; that for `CCN(CC)S(=O)(=O)c1ccc(C)c(NC(=O)COc2ccc(Br)cc2Cl)c1` was -7.98%.
Regarding `CC(=O)c1c(Nc2ccccc2)sc(C(=O)c2ccccc2)c1C`, the inhibition was -8.12%.
The value for `O=C(COc1ccc2c3c(c(=O)oc2c1)CCCC3)NCC(O)c1ccccc1` (stereo unspecified) was -3.53%.
Take `COC(=O)C1(CCSC)NC(c2ccc(OC)cc2OC)C2C(=O)N(c3cccc(C(C)=O)c3)C(=O)C21` (stereo unspecified): the inhibition was -5.19%.
The value for `Cc1ccsc1C(=O)N[C@@H](C)c1nnc2ccccn12` was -1.3%; that for `O=C(c1cn(-c2ccccc2)nc1-c1cccnc1)N1CCCCC1` was -13.3%.
The value for `COc1ccc(C(C(=O)NCC2CCCO2)N(C(=O)Cn2nnc3ccccc32)c2ccc(NC(C)=O)cc2)cc1OC` (stereo unspecified) was -9.93%; that for `OC(c1nnc(-c2ccccc2)o1)c1cccs1` (stereo unspecified) was 111% (active).
For `COCCNC(=S)N(CCc1c(C)[nH]c2ccc(C)cc12)Cc1cccnc1`, the inhibition is 3.9%.
`CC(Oc1ccccc1)C(=O)Nc1c2c(nn1-c1ccccc1)CS(=O)C2` (stereo unspecified): the inhibition was -1.03%.
On to `CC(NC(=O)CCCC1CCCCC1)c1ccc(S(N)(=O)=O)cc1` (stereo unspecified), for which the inhibition was -5.49%.
The value for `O=C(CCSc1ccccc1)N1CCN(c2ccccc2F)CC1` was 95.5% (active); that for `O=C(/C=C/c1ccc([N+](=O)[O-])cc1)NCCSCc1ccco1` was -2.44%; that for `CCCCNC(=O)N(O)C1N(/N=C/c2ccccc2O)C(=S)SC1(C)C` (stereo unspecified) was 34.2% (active).
In the case of `COc1cccc(C2Nc3cccc4cccc(c34)N2)c1`, the inhibition is -2.47%.
For `O=C(Nc1ccc(Cl)cc1)OCc1cc(-c2ccccc2)on1` the value was 49.1%; for `CN1CCN(C(=O)/C(=C\c2ccc3c(c2)OCO3)NC(=O)c2cccs2)CC1`, -3.92%; for `CCN(CC(=O)Nc1ccc2c(c1)OCO2)S(=O)(=O)c1ccccc1`, 2.17%.
The value for `Fc1ccccc1OCCSc1nc2ccccc2o1` was 110% (active).
Turning to `CC1(c2ccc(Cl)cc2)NC(=O)N(CC(=O)c2ccc3c(c2)OCO3)C1=O` (stereo unspecified), the inhibition is 1.96%.
For `Cc1nonc1NC(=O)c1oc2ccccc2c1C` the value was 85.7% (active); for `Cc1[nH]n(-c2ccccc2)c(=O)c1/C=N/NC(=O)c1ccoc1C`, 125% (active).
For `COCCNC(=O)COc1ccc(N(C)S(=O)(=O)c2ccc3ccccc3c2)cc1`, the inhibition was -8.35%.
As for `C/C(N)=C(/C#N)C(=O)COC(=O)c1cc(-c2cccc(Br)c2)nc2ccccc12`, the inhibition is 5.3%.
For `COc1ccc(NC(=O)CCCNC(=O)Cn2cnc3sc4c(c3c2=O)CCCC4)cc1OC` the value was -15.7%.
The value for `CCOC(=O)C1CCCN(S(=O)(=O)c2ccc3c(c2)C(C)(C)C(=O)N3C)C1` (stereo unspecified) was -10.9%.
The value for `CC(=O)Nc1ccc(C(=O)CSc2nc3ccc(C)cc3[nH]2)cc1` was 23.5%.
As to `CN(c1cccc(NC(=O)c2ccc(CN3CCc4ccccc4C3)cc2)c1)S(C)(=O)=O`, the inhibition is -12%.
For the compound `O=C(NCc1ccco1)C(c1ccncc1)N(C(=O)Cn1nnc2ccccc21)c1ccccc1` (stereo unspecified), the inhibition was -3.36%.
Consider `O=C(CN1C(=O)c2ccccc2S1(=O)=O)NC1CCCCC1`, for which the inhibition is -0.163%.
For the compound `CSc1ccc(/C=N\NC(=O)COc2ccc(Cl)cc2Br)cc1`, the inhibition was 59.9%.
For the compound `c1cnc(N2CCN(c3ccc4ccccc4n3)CC2)nc1`, the inhibition is 71.6% (active).
As for `CCOC(=O)c1ccc(-c2ccc(C(=O)Nc3cccnc3)o2)cc1`, the inhibition was 73.3% (active).
Regarding `C=CCc1cc(C)ccc1OCCCn1ccnc1`, the inhibition was -4.77%.
The value for `Cc1cccc(NS(=O)(=O)c2ccc(C(=O)NCC(C)(C)N3CCOCC3)cc2)c1C` was -13%; that for `CCOc1ccc(NCCC(=O)c2ccc3c(c2)OCO3)cc1` was 21.5%; that for `O=[N+]([O-])c1ccc2c(c1)Nc1nc3ccccc3nc1N2` was 119% (active).
In the case of `CN(Cc1nc2ccccc2s1)C(=O)c1ccc(F)cc1`, the inhibition is 27.2%.
The value for `CC(=O)Nc1ccc(NC(=S)NC(=O)/C=C/c2ccccc2)cc1` was 5.78%; that for `COc1ccc(-c2cn3cccnc3n2)cc1` was 50.1% (active); that for `S=C(c1ccccc1)N1CCCC1` was -8.23%.

The term inhibition denotes the drop in the measured response relative to a control, in per cent.
